# Assay results from ChEMBL document CHEMBL3988442, “University of Dundee, Small-Polar-MMV Screening Library” (2021).
# About 1,000 (1.4%) of roughly 69,000 compounds showed an effect of 50% or more. The sample as a whole holds a higher share of strong results than the screen did.
# System: Leishmania donovani
# Assay: Leishmania intramacrophage assay
# Assay type: functional, organism-based
# Set-up: scale not given: in the data most compounds retested in dose-response had high values
compound,measurement,setting,value
CC(C)C(=O)N1CCC12CCCN(C(=O)c1ccccc1)C2 (stereo not drawn),Percent Effect,"30.3 µM, […]",9.102%
Cc1occc1CNC(=O)C1(C)CCCN(C(=O)c2ccccc2)C1 (stereo not drawn),Percent Effect,"30.3 µM, […]",52.94%
Cc1occc1CNC(=O)C1(C)CCCN1C(=O)c1ccccc1 (stereo not drawn),Percent Effect,"30.3 µM, […]",-78.28%
Cc1cc(CNS(=O)(=O)CCCC#N)ccc1N(C)C,Percent Effect,"30.3 µM, […]",31.94%
CCOc1ncnc2c1CCN(Cc1csc(C)n1)CC2.O=C(O)C(F)(F)F,Percent Effect,"30.3 µM, […]",25.55%
CCOc1cc2c(cc1CNC(Cc1cccs1)c1nccs1)OCO2.Cl (stereo not drawn),Percent Effect,"30.3 µM, […]",32.16%
Cc1[nH]c(-c2ccccc2)nc1C(=O)N1CCC2(CCCO2)CC1,Percent Effect,"30.3 µM, […]",62.09%
Cc1[nH]c(-c2ccccc2)nc1C(=O)N1CCC(O)(CO)CC1,Percent Effect,"30.3 µM, […]",20.13%
Cc1nccc(-c2ccccc2)c1C(=O)N1CCC2(CCCO2)CC1,Percent Effect,"30.3 µM, […]",-0.7591%
CS(=O)(=O)Cc1cccc(C(=O)N2CCCC(n3cccn3)C2)c1 (stereo not drawn),Percent Effect,"30 µM, 30.03 µM",-5.751%
CCc1ccc(C(=O)N2CCC(c3nncn3CC)CC2)o1,Percent Effect,"30.3 µM, […]",-10.9%
COc1cc(CNC(=O)c2csc(Br)c2)ccn1,Percent Effect,"30.3 µM, […]",18.58%
Cc1cc(CN(CC(N)=O)CC(C)C)on1,Percent Effect,"30.3 µM, […]",34.94%
Cc1cc(CN(CC(N)=O)CC(C)C)no1,Percent Effect,"30.3 µM, […]",34.93%
Cc1ccc(-c2cc(CN(CC(N)=O)CC(C)C)on2)cc1,Percent Effect,"30.3 µM, […]",57.13%
CN(C)C(=O)CO[C@H]1CN(Cc2ccc3c(c2)OCO3)[C@@H]2COC[C@H]12.O=C(O)C(F)(F)F,Percent Effect,"30.3 µM, […]",10.2%
O=C(O)Cc1cccc(-n2ccnc2-c2ccc(Cl)s2)c1,Percent Effect,"30.3 µM, […]",-13.71%
CC(NC(=O)NCCCO)c1ccc2c(c1)NC(=O)CO2 (stereo not drawn),Percent Effect,30 µM,9.165%
CC(NC(=O)C1CCCC1)c1nncn1C(C)C (stereo not drawn),Percent Effect,"30.3 µM, […]",53.36%
CC(NC(=O)C1CCN(C(C)C)CC1)c1nncn1C1CCCC1 (stereo not drawn),Percent Effect,"30.3 µM, […]",38.57%
CC(NC(=O)C1CCN(C(=O)C2CC2)CC1)c1nncn1C(C)C (stereo not drawn),Percent Effect,"30.3 µM, […]",27.99%
Cc1ccc(CN2CCOC3(CCCN(c4cccc(F)c4)C3)C2)o1.O=C(O)C(F)(F)F.O=C(O)C(F)(F)F (stereo not drawn),Percent Effect,"30.3 µM, […]",23.02%
O=C(NCCCOC1CCCCC1)C1NCCc2[nH]cnc21 (stereo not drawn),Percent Effect,"30.3 µM, […]",6.477%
COC(=O)NCC(=O)N1CCC(c2cc3ccccc3[nH]2)CC1,Percent Effect,"30.3 µM, […]",11.64%
N#CCCCS(=O)(=O)NC1(c2cccc(Cl)c2)CC1,Percent Effect,"30.3 µM, […]",17.77%
CCS(=O)(=O)N1CCc2ccc(NC(=O)Nc3cccc(SC)c3)cc21,Percent Effect,"30 µM, 30.03 µM",59.71%
CCS(=O)(=O)N1CCc2ccc(NC(=O)Nc3ccccc3)cc21,Percent Effect,"30.3 µM, […]",14.09%
CCS(=O)(=O)N1CCc2ccc(NC(=O)Nc3cccc(F)c3)cc21,Percent Effect,"30.3 µM, […]",17.8%
CC(=O)N(Cc1ncc(C(C)C)o1)C1CCN(Cc2cc(C)no2)C1 (stereo not drawn),Percent Effect,30 µM,25.52%
O=C1CN(C(=O)C2CN(c3ccccc3)CCO2)CCN1 (stereo not drawn),Percent Effect,"30.3 µM, […]",40.28%
O=C(NCCN1CCCCCC1)c1n[nH]c(=O)c2ccccc12,Percent Effect,"30.3 µM, […]",-32.33%
CC(C)n1c(=O)c2ccccc2n(CCCN(C)C)c1=O.Cl,Percent Effect,"30.3 µM, […]",-9.627%
CN(C)CCn1c(=O)n(C)c(=O)c2ccccc21.Cl,Percent Effect,"30.3 µM, […]",-33.87%
CC(C)n1c(=O)c2ccccc2n(CCN2CCCCC2)c1=O,Percent Effect,"30.3 µM, […]",52.87%
O=C(NCCCN1CCCCC1)c1n[nH]c(=O)c2ccccc12,Percent Effect,"30.3 µM, […]",20.29%
CC(C)n1c(=O)c2ccccc2n(CCN(C)C)c1=O.Cl,Percent Effect,"30.3 µM, […]",50.24%
CCOCCn1nnc(C2(NC(=O)c3ccccc3)CCCC2)n1,Percent Effect,"30 µM, 30.03 µM",1.124%
Cc1ccc(OC2(C(=O)N(C)Cc3ccoc3)CCNCC2)cc1,Percent Effect,"30.3 µM, […]",83.11%
CN(Cc1ccncn1)C(=O)C1(Oc2ccc(Cl)cc2)CCNCC1,Percent Effect,"30.3 µM, […]",12.34%
CN(Cc1ccoc1)C(=O)C1(Oc2ccc(Cl)cc2)CCNCC1,Percent Effect,"30.3 µM, […]",-16.66%
NC(=O)c1cccc2nc([C@H]3CCN(Cc4ccccc4F)C3)[nH]c12,Percent Effect,"30.3 µM, […]",22.02%
Cc1ccc(CN2CC[C@H](c3nc4cccc(C(N)=O)c4[nH]3)C2)cc1,Percent Effect,"30.3 µM, […]",-18.93%
NC(=O)c1cccc2nc([C@H]3CCN(Cc4ccccn4)C3)[nH]c12,Percent Effect,"30.3 µM, […]",53.25%
c1ccc(C(CC2CN(Cc3c[nH]cn3)CCO2)c2ccccc2)cc1 (stereo not drawn),Percent Effect,"30.3 µM, […]",20.85%
CN(C)S(=O)(=O)N(C)C(c1cccc(F)c1)c1ccccn1 (stereo not drawn),Percent Effect,30 µM,24.26%
Clc1ccc(N2CCC(C3CCN(Cc4cccnc4)CC3)C2)nc1 (stereo not drawn),Percent Effect,"30.3 µM, […]",-2.762%
Clc1cccnc1N1CCC(C2CCN(Cc3cccnc3)CC2)C1 (stereo not drawn),Percent Effect,"30.3 µM, […]",-17.23%
Clc1ccc(CN2CCC(C3CCN(Cc4cccnc4)CC3)C2)cc1 (stereo not drawn),Percent Effect,"30.3 µM, […]",51.57%
Cc1ncsc1CN(Cc1ccccc1)Cc1ccncc1,Percent Effect,"30.3 µM, […]",55.73%
Cc1ncsc1CN(Cc1ccccc1)Cc1ncc[nH]1,Percent Effect,"30.3 µM, […]",-37.36%
Cc1ncsc1C(=O)N(C)Cc1ccncc1,Percent Effect,"30 µM, 30.03 µM",-5.146%
Cc1noc(C2CCN(CC(=O)N3CCNC(=O)C3)CC2)n1,Percent Effect,"30.3 µM, […]",-15.33%
O=C(O)C1(Cc2cccc(Cl)c2)CCCN(c2ncnc3[nH]ccc23)C1 (stereo not drawn),Percent Effect,"30.3 µM, […]",20.11%
CCCSc1nn(CCCN(C)C)c2nc3sc(C)c(CC)c3c(=O)n12,Percent Effect,"30.3 µM, […]",-2.726%
O=C(c1ccoc1)N1Cc2cnn(CC3CC3)c2C(COCC2CC2)C1 (stereo not drawn),Percent Effect,"30.3 µM, […]",-14.05%
CC(C)C(=O)N1CCC(c2c(C(N)=O)sc3ccccc23)C1 (stereo not drawn),Percent Effect,"30.3 µM, […]",2.33%
CS(=O)(=O)CCCN1CCN(C(C#N)c2ccccc2)CC1 (stereo not drawn),Percent Effect,"30.3 µM, […]",16.78%
CC(C)S(=O)(=O)CCN1CCN(C(C#N)c2ccccc2)CC1 (stereo not drawn),Percent Effect,"30.3 µM, […]",27.38%
CCCS(=O)(=O)CCN1CCN(C(C#N)c2ccccc2)CC1 (stereo not drawn),Percent Effect,"30.3 µM, […]",50.86%
CC(C)c1nc(C2CCCN(C(=O)CCc3cscn3)C2)no1 (stereo not drawn),Percent Effect,30 µM,12.46%
Cc1oncc1C(=O)NCC1(O)CCc2ccccc2C1 (stereo not drawn),Percent Effect,"30.3 µM, […]",25.53%
Cc1nn(C)c(Cl)c1CNCc1cccnc1N1CCN(C)CC1.Cl,Percent Effect,"30 µM, 30.03 µM",52.88%
Cc1nn(C)c(Cl)c1CNCc1cccnc1N1CCCCC1.Cl,Percent Effect,"30.3 µM, […]",-11.04%
Cc1nn(C)c(Cl)c1CNCc1cccnc1N1CCOCC1.Cl,Percent Effect,"30 µM, 30.03 µM",2.073%
Cc1ccc(C)c(S(=O)(=O)CCNC2CCc3ncnn3C2)c1 (stereo not drawn),Percent Effect,30 µM,28.38%
CCc1ncc(CN[C@@H]2CCCN(C(C)=O)[C@H]2c2ccc(C)s2)cn1.Cl,Percent Effect,"30.3 µM, […]",12.48%
Cc1nc(-c2cc(C(=O)NCCN3CCOCC3)c3ccccn23)cs1.O=C(O)C(F)(F)F,Percent Effect,"30.3 µM, […]",-52.36%
CC(C)c1nc(-c2cc(C(=O)N3CCN(C)CC3)c3ccccn23)cs1.O=C(O)C(F)(F)F,Percent Effect,"30.3 µM, […]",16.88%
CC(C)c1nc(-c2cc(C(=O)NCCN(C)C)c3ccccn23)cs1.O=C(O)C(F)(F)F,Percent Effect,"30.3 µM, […]",74.71%
CC(C)c1nc(-c2cc(C(=O)NCCCO)c3ccccn23)cs1,Percent Effect,"30.3 µM, […]",30%
CC(C)c1nc(-c2cc(C(=O)O)c3ccccn23)cs1,Percent Effect,"30.3 µM, […]",-0.8279%
Cc1cnc(CNc2ccc(C(=O)NCc3ccco3)cc2C)o1,Percent Effect,"30.3 µM, […]",-20.82%
O=C(O)C(F)(F)F.c1cc(CNCC2Cn3nncc3CO2)co1 (stereo not drawn),Percent Effect,"30.3 µM, […]",20.1%
CCCn1nnnc1COC(=O)C1COc2ccc(Cl)cc2C1 (stereo not drawn),Percent Effect,"30.3 µM, […]",-4.057%
O=C(NCC1(c2cccc(F)c2)CC1)N1CCC2(CCOC2)C1 (stereo not drawn),Percent Effect,"30.3 µM, […]",-5.939%
CC1(C)OC(=O)N(CC(=O)N2CCC(c3ccccc3Cl)C2)C1=O (stereo not drawn),Percent Effect,"30.3 µM, […]",16.86%
CC(=O)N1CCC(Cc2cnc(C(=O)N3CCCC3)cn2)C1 (stereo not drawn),Percent Effect,"30.3 µM, […]",-5.476%
CCOCc1ccccc1CNc1ccc2nncn2n1,Percent Effect,"30.3 µM, […]",18.04%
CCn1ncc(Nc2[nH]cnc3nncc2-3)c1C,Percent Effect,"30.3 µM, […]",61.85%
CCn1ncc(CNc2[nH]cnc3nncc2-3)c1C,Percent Effect,"30.3 µM, […]",46.44%
CCn1ncc(Nc2[nH]cnc3nc(C)nc2-3)c1C,Percent Effect,"30.3 µM, […]",-7.482%
N#Cc1c(F)cccc1N1CCCC(C(=O)Nc2nccs2)C1 (stereo not drawn),Percent Effect,"30.3 µM, […]",38.57%
CN(c1ccc(CNC(=O)c2c[nH]c(=O)c(Cl)c2)cc1)C1CCCCC1,Percent Effect,"30.3 µM, […]",30.08%
Cc1ccc(C(=O)NCc2ccc(N(C)C)cc2)cn1,Percent Effect,"30.3 µM, […]",1.485%
CN(c1ccc(CNC(=O)c2ccc(O)nc2)cc1)C1CCCCC1,Percent Effect,"30.3 µM, […]",57.37%
CNC(=O)c1cc(C)n(-c2ccccc2)n1,Percent Effect,"30.3 µM, […]",21.3%
Cc1nnc(CN(C)C2CCN(Cc3nc4ccccc4n3C)C2)o1 (stereo not drawn),Percent Effect,30 µM,31.75%
Cc1cnc(CN(C)C2CCN(Cc3nc4ccccc4o3)C2)o1 (stereo not drawn),Percent Effect,30 µM,8.725%
Cc1cnc(CN(C)C2CCN(Cc3nc4ccccc4n3C)C2)o1 (stereo not drawn),Percent Effect,"30 µM, 30.03 µM",57.21%
CC(=O)N(Cc1ncc(C)o1)C1CCN(Cc2ccncc2Cl)C1 (stereo not drawn),Percent Effect,"30 µM, 30.03 µM",31.13%
CC(=O)N(Cc1ncc(C)o1)C1CCN(Cc2cccc(C#N)c2)C1 (stereo not drawn),Percent Effect,"30 µM, 30.03 µM",6.646%
O=C(c1ccccc1O)N1CCn2c(nnc2C(F)(F)F)C1,Percent Effect,"30.3 µM, […]",-5.557%
CCN(CC)Cc1cc(=O)n2c(n1)CN(C(=O)c1ccc[nH]1)CCC2,Percent Effect,"30.3 µM, […]",36.34%
c1ccc(-c2nnc3ccc(N4CCC5(CCOC5)C4)nn23)cc1 (stereo not drawn),Percent Effect,"30.3 µM, […]",-7.106%
CCN(CCCNC(=O)Nc1ccccc1C(C)C)S(C)(=O)=O,Percent Effect,"30.3 µM, […]",27.9%
O=C(NCCCN1CCCCC1)c1ccc(-n2ccc3ccccc32)s1,Percent Effect,"30 µM, 30.03 µM",94.7%
O=C(NCCCN1CCCC1=O)c1ccc(-n2ccc3ccccc32)s1,Percent Effect,"30.3 µM, […]",32.92%
O=C(NCCN1CCOCC1)c1ccc(-n2ccc3ccccc32)s1,Percent Effect,"30 µM, 30.03 µM",37.35%
O=C(NCCCN1CCOCC1)c1ccc(-n2ccc3ccccc32)s1,Percent Effect,"30.3 µM, […]",90.86%
CCC1CN(CC(=O)NCCN(CC)CC)c2ccccc2S1 (stereo not drawn),Percent Effect,"30.3 µM, […]",24.72%
CCN(CC)CCNC(=O)c1cnc(C(C)(C)C)s1,Percent Effect,"30 µM, 30.03 µM",10.1%
Cn1ccc2c(C(=O)NCCCN3CCCC3)cccc21,Percent Effect,"30.3 µM, […]",16.97%
CCN(CC)CCNC(=O)c1ccc(-n2ccc3ccccc32)s1,Percent Effect,"30.3 µM, […]",95.71%
